Data on 22 molecules can be found in article PMC12136788.

Whole data set: some 24,000 sequences, median “enrichment r” near 0.99, cut for the highest 2% near 3.7. The list is a sample of the results.

The chains are these.
B1: chr7:134094464:134094465:+_ENSMUSG00000030683_ENSMUST00000106335|mus_hu|FALSE|FALSE (ssRNA)
RNA: GGGAGUUCUACAGUCCGACGAUCCUCCGUCUCCGUUUAUCUUUCCCUUUAAUUGUUUUUUUUUUUUUUUUUUUUUUCCUCGUAGGAGUCAGCAAAGAAAGACAAUUUCUCUGCCCCUUGGGAUGGAGGGGCAGAAUUGGGCUACAACAGAGGAUUGAGCAUCA
B2: chr19:3980662:3980663:-_ENSG00000167658_ENST00000309311|hu_mus|FALSE|FALSE (ssRNA)
RNA: GGGAGUUCUACAGUCCGACGAUCGAACACUCUACCAAAGGCAUAGAAGCGGCCUUUGUCAGAGGUUGGCACCAUCUUGGAAAUGUACAUCAUAAGUGGGCCUUUGGGGUCGCAGCUCUUAAUACCCAUGGCGGCCUCAUCGUCCAACAGAGGAUUGAGCAUCA
B3: chr16:45382771:45382772:-_ENSMUSG00000022661_ENSMUST00000163230|mus_mus|motif|central (ssRNA)
RNA: GGGAGUUCUACAGUCCGACGAUCGAGAGUGUUAUUGUGGGCCCAAUGGAUAGGGAGAGCAUGCUUUUGUAAAGAUGUGAACGGCUCACUAAGACUAACAAUAUUGCCUAAGUGCUAUAAAAAUAAGUUAAAUGGACACAUUACCAACAGAGGAUUGAGCAUCA
B4: chr6:44218825:44218826:+_ENSG00000096384_ENST00000371646|hu_hu|FALSE|FALSE (ssRNA)
RNA: GGGAGUUCUACAGUCCGACGAUCGUUGUUCUUUUUCUUCUUGUUCUCAAAAAGGUCAAAGGGAGCCCGACGAGGAAUAAAUAGCAAUGCCCUGAAUUCCAACUGACCUUCUACAGAAAAGUGCUUGACUGCCAAGUGGUCUUCCAACAGAGGAUUGAGCAUCA
B5: chr10:115881139:115881140:-_ENSG00000165813_ENST00000369287|hu_hu|motif|central (ssRNA)
RNA: GGGAGUUCUACAGUCCGACGAUCAUAAAAAUAUUUUCACCAGGGUAGCAUAUAUAACAACAUUUACAUUAUUAAGGAUUCGGUUUUUUUCUUUUACUGAUAAAUCUUGGUUUAAAUUUGCAUGUAACAAUUUUUAGAAAAUAACAACAGAGGAUUGAGCAUCA
B6: chr4:62795864:62795865:+_ENSMUSG00000028358_ENSMUST00000107415|mus_hu|motif|central (ssRNA)
RNA: GGGAGUUCUACAGUCCGACGAUCCAGAGUCUAAAUCAAAUCUGAAGAAACAAAAUGAACCCCCAAACAAGGUAAAAAUUGCGGAAAUGUUAGGGAGAGAAAUUAUUAGGGAGUGGAGACAGUAUCUAUACUUCUCUGAAAAAUCAACAGAGGAUUGAGCAUCA
B7: chr1:44133529:44133530:+_ENSG00000066135_ENST00000372396|hu_hu|FALSE|FALSE (ssRNA)
RNA: GGGAGUUCUACAGUCCGACGAUCAAACUCAGCUGCUUCUGGCGUGGGCAGAGUAUGGUCAAUAACUGUGUUGUCCUUCCCAGCUUUCCAAAGUUUGUACCUUUCUGGCUGGAACUUUCUCACAAACACAUCCAUGGAGAUCUUCAACAGAGGAUUGAGCAUCA
B8: chr7:149068622:149068623:-_ENSMUSG00000025139_ENSMUST00000001950|mus_hu|mus_mus_mus_hu_False|28_108 (ssRNA)
RNA: GGGAGUUCUACAGUCCGACGAUCGUGCAGGUACUGAGUGUGGCUUGUGGUCUGUCCUGGGUUAGAGUUGUUAAUAUCACGGAACAUACCAUCUAGAACGUUCCAGUCUGCCUGACUACCUUCAUUCCCAAUGGAGAAGAAAUCCAACAGAGGAUUGAGCAUCA
B9: chr12:111867003:111867004:+_ENSMUSG00000018707_ENSMUST00000018851|mus_hu|FALSE|FALSE (ssRNA)
RNA: GGGAGUUCUACAGUCCGACGAUCCACCAGCAUAUUUAUCUUCAUGUAACCUUUCAGAAGCCUCUGAACAAACUCAUAGGACGCAUACUGUCGCAACCGGGCAGGGAAGCUUUUCAGCUGGUUCAGGAGGGCAUCCAAAUUUUGCAACAGAGGAUUGAGCAUCA
B10: chr18:32579733:32579734:+_ENSMUSG00000024381_ENSMUST00000025239|mus_mus|motif|central (ssRNA)
RNA: GGGAGUUCUACAGUCCGACGAUCUUUAUGGAAGUUUUCCUCCAGACCCGCGAUGCUCUGGAACGUGUUGACAUAGAAACCGGCACGGCUGUUCCACAGGGAUGGCAGCUCCUCCUGCAGAUCCACGUUCAUCUCCUCGAACACCAACAGAGGAUUGAGCAUCA
B11: chr8:27055589:27055590:-_ENSMUSG00000037260_ENSMUST00000037609|mus_hu|FALSE|FALSE (ssRNA)
RNA: GGGAGUUCUACAGUCCGACGAUCUUCCCUUUAACAAAGGCUGCUUCAGUCCUCCCUGCAGGCCUACUAGAGUCUUCCAGCAGCACAUCUCAGUGGGAGCCAUCAGAUUUUCCAAAAAAUCUUCUUUCUAUAGAGGAUGUAGGCCAACAGAGGAUUGAGCAUCA
B12: chr16:94690093:94690094:+_ENSMUSG00000040785_ENSMUST00000117648|mus_hu|mus_mus_mus_hu_True|28_38 (ssRNA)
RNA: GGGAGUUCUACAGUCCGACGAUCGGGCUGGGAUGACGGACACACAGCCUCGAUUCCAGGGGGAAAAAGUCUUAGUCGAUACUAAUUAAAAAGUGUUUUUAUAAUUGAUUACCAAAAUUACAUCUAUAAAAGAUGAAAAGCAAACAACAGAGGAUUGAGCAUCA
B13: chr12:16048344:16048345:+_ENSG00000023734_ENST00000419869|hu_hu|hu_hu_hu_mus_True|18_18 (ssRNA)
RNA: GGGAGUUCUACAGUCCGACGAUCAGAUCGUCCAUAAGUAAUAACCAAAAUCUCUCCUUCAGGAAUAUACUCCAUGCUGCUAACAGACAUAUUAAAAUUCAGAGAUUUCACUUCUGUCAUAGUAGCAUGAUCCCAGAGCCGAACCAACAGAGGAUUGAGCAUCA
B14: chr5:134191040:134191041:+_ENSG00000181904_ENST00000394976|hu_hu|motif|central (ssRNA)
RNA: GGGAGUUCUACAGUCCGACGAUCAAAAGCAGCAGUGCCACAGCCAUAACCAAGAUCGGCAAGACGGGAUAGAGCUUUAAUGCGGCCUGGAGGUCUGCCUGGGCUGACUUUGUAUCCCGCAGCUUUAGUUGUCCCCAAAGGUCUCAACAGAGGAUUGAGCAUCA
B15: chr9:74905015:74905016:+_ENSMUSG00000007656_ENSMUST00000169492|mus_hu|FALSE|FALSE (ssRNA)
RNA: GGGAGUUCUACAGUCCGACGAUCUGUGUUUGAAAUAUGUGACCUUUCUUCUAACUUGUGGUCUUAAACUUCUGUUUUACAAAAUCCAAAAGGUAAAUACAGAAGAAAUCAAUACAAUAGAGAUUAUAUUAAAUAAGAGUAACACAACAGAGGAUUGAGCAUCA
B16: chr22:32879901:32879902:+_ENSG00000100225_ENST00000397426|hu_mus|hu_hu_hu_mus_False|8_18 (ssRNA)
RNA: GGGAGUUCUACAGUCCGACGAUCCUCUUCCAUACUCAUGGCAUCCUGAAUUGACUCAGCUUCAACAUUUUGACUAGGCCCUUCCAUACUGUCAUCAGUCCAGGCAUCAAAUGGGGUUGCCUGUCCUUGGAAUGAAUCAGUCCCCAACAGAGGAUUGAGCAUCA
B17: chr6:50805741:50805742:+_ENSG00000008196_ENST00000393655|hu_hu|FALSE|FALSE (ssRNA)
RNA: GGGAGUUCUACAGUCCGACGAUCCAGGGAGGUGAGUAACGUGACAUUUGCUGCUUUGCGCCUGCCCGCGGGUAAAUUCAAACCGAUUUUUUCUAGCCUUUCUCGCAAAGAUCUCCCCCCAUUUUUCGAUUUGGCUCUUCUGAGCAACAGAGGAUUGAGCAUCA
B18: chr7:99593380:99593381:+_ENSMUSG00000052572_ENSMUST00000098308|mus_hu|FALSE|FALSE (ssRNA)
RNA: GGGAGUUCUACAGUCCGACGAUCGGUGAGGAGGCUCUCAUCUCAUCUCUUGGGCAGAAAGCCCGUCAGAGGUUCAUCCCUACACCUGGCACUUUGAGCAAACCAAAGCCUUCCUUCAUACUGCAAUGUCUUUUCUGUCCCACCCAACAGAGGAUUGAGCAUCA
B19: 73047273_73096420_338_5pUTR_ENSG00000163605_ENST00000295862|human|control|control (ssRNA)
RNA: GGGAGUUCUACAGUCCGACGAUCGGCUCAGGAGCUGAAGUUCUGAAAUCAUCCAUCACUUUCUCCAGUUUGAAAAUAAAAUAGCCUUUAAAUUGGGACCACUGAAUCAUUGUUUCUCCAGUCUUGGCUACAUGACAAAGAAACCAACAGAGGAUUGAGCAUCA
B20: chr3:179287964:179287965:+_ENSG00000136518_ENST00000429709|hu_hu|hu_hu_hu_mus_True|28_38 (ssRNA)
RNA: GGGAGUUCUACAGUCCGACGAUCCUUGAGUGGUGAGAUGGCCUCCAUGUUCUCCCUGGGCACGCGGAGGGCAUUGGUGUCUAUGUAGUAGGUGGGCCCGCCUUGUUUGCCUUUAUCACCAUCAAUCUCCAUCAUUGUACUUCCCAACAGAGGAUUGAGCAUCA
B21: chr9:35286173:35286174:+_ENSMUSG00000038119_ENSMUST00000042842|mus_hu|FALSE|FALSE (ssRNA)
RNA: GGGAGUUCUACAGUCCGACGAUCAGUGUUAUUGUUACUUGAUGGAAUGUACGUCCACUUUAGCAUGAUCUGAGUAUCGCUGACAGCCUCUGUGUAUGCAAUGUGAGGUCCAGUUAUUGGACGGCUGGAAAAGCGAUUGGGGAACAACAGAGGAUUGAGCAUCA
B22: chr1:39494564:39494565:+_ENSG00000168653_ENST00000372967|hu_hu|hu_hu_hu_mus_True|28_68 (ssRNA)
RNA: GGGAGUUCUACAGUCCGACGAUCAUGCAUUCGCCUCAUCGUUUUGUACCGAAGCAAGCACUCUUCGAAAUCAUCAUACUCUAUCUUGCACUCCUUUUUCGCCCGGGUAUAACCGAUCCCGUGUGCACACUCUAUCCACUCUUUCAACAGAGGAUUGAGCAUCA

The assay has as its target T1, UNK ZnF1-3 (human, UniProt Q9C0B0 31-174).
T1 sequence: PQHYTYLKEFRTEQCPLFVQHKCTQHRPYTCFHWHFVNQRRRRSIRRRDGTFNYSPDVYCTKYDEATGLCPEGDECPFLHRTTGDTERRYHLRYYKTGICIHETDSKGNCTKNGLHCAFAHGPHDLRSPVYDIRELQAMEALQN
Briefly: nsRBNS (natural sequence RNA bind-n-seq); RBNS binding buffer (assumed for nsRBNS): 25 mM Tris pH 7.5, 150 mM KCl, 3 mM MgCl2, 0.01% Triton X-100, 500 ug/ml BSA, 20 U/ml SUPERase-In, 4 C; UNK is unkempt and MSI1 is Musashi-1; names of the RNAs are library labels; protein concentration not given here; high values mean tight binding.
B1 returned a binding signal of 1.16 enrichment R.

On to B2, for which the binding signal is 1.18 enrichment R.

B3: the binding signal came out at 2.47 enrichment R.

On to B4, for which the binding signal stood at 0.931 enrichment R.

With B5, the binding signal was determined as 2.85 enrichment R.

Consider B6, for which the binding signal is 1.32 enrichment R.

Consider B7, for which the binding signal was 0.628 enrichment R.

B8 displayed a binding signal of 0.859 enrichment R.

As for B9, the binding signal came to 1.13 enrichment R.

In turn, B10 displayed a binding signal of 0.625 enrichment R.

In turn, B11 had a binding signal of 1.28 enrichment R.

As to B12, the binding signal is 1.26 enrichment R.

With B13, the binding signal is 0.977 enrichment R.

Molecule B14 had a binding signal of 1.39 enrichment R.

Take B15: the binding signal was determined as 2.28 enrichment R.

Take B16: the binding signal stood at 1 enrichment R.

The molecule B17 displayed a binding signal of 1.13 enrichment R.

The molecule B18 returned a binding signal of 1.29 enrichment R.

For the molecule B19, the binding signal was 1.25 enrichment R.

Take B20: the binding signal worked out at 0.581 enrichment R.

Molecule B21 displayed a binding signal of 1.04 enrichment R.

In turn, B22 returned a binding signal of 0.701 enrichment R.
